Source: PubChem BioAssay (NCI)
Compounds without any hit were thinned out: in the full panel of roughly 83,000, 20% have a hit.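 48-hour exposure, single concentration, 96-well plates; percent growth endpoint where 0 means no net growth. Active: below 10.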 Unmarked numbers belong to inactive results. Calls of active or inactive are those of the source.

Columns and labels:
Experiment in all cases: NCI-60 one-dose screen, 48 h (100 = growth as untreated, 0 = no growth, -100 = all killed)
Conditions in all cases: 10 µM unless noted
NCI-H226 lung = test system: NCI-H226 lung
NCI-H322M lung = test system: NCI-H322M lung
HOP-62 NSCLC = test system: HOP-62 NSCLC
NCI-H460 lung = test system: NCI-H460 lung
HOP-92 NSCLC = test system: HOP-92 NSCLC
NCI-H522 lung = test system: NCI-H522 lung
A549/ATCC NSCLC = test system: A549/ATCC NSCLC
786-0 renal = test system: 786-0 renal
COLO 205 colon = test system: COLO 205 colon

COc1cc(-c2nc3ccccc3s2)ccc1NC(=O)COc1ccc(Cl)cc1
growth (NCI-H226 lung): 60%
growth (NCI-H322M lung): 71%
growth (HOP-62 NSCLC): 29.1%
growth (NCI-H460 lung): 13.4%
growth (HOP-92 NSCLC): 8.1% (active)
growth (NCI-H522 lung): 38.6%
growth (A549/ATCC NSCLC): 49.2%
growth (786-0 renal): 16.8%
growth (COLO 205 colon): 52.8%

O=C(NCc1cccc(C(F)(F)F)c1)[C@H](CCC(=O)N1CCN(C2CCCCC2)CC1)N1C(=O)[C@@H](N2C(=O)OC[C@@H]2c2ccccc2)[C@H]1/C(Cl)=C/c1ccccc1
growth (NCI-H226 lung): 73.2%
growth (HOP-62 NSCLC): 55.6%
growth (NCI-H460 lung): 47.8%
growth (HOP-92 NSCLC): 32.6%
growth (NCI-H522 lung): 33.7%
growth (A549/ATCC NSCLC): 37.7%
growth (786-0 renal): 49.9%
growth (COLO 205 colon): 40.7%

Cc1nc2nc(N)nc(N)c2nc1C
growth (NCI-H226 lung): 94.6%
growth (NCI-H322M lung): 95.1%
growth (HOP-62 NSCLC): 88.6%
growth (NCI-H460 lung): 108%
growth (HOP-92 NSCLC): 87.3%
growth (NCI-H522 lung): 89.8%
growth (A549/ATCC NSCLC): 102%
growth (786-0 renal): 98.4%
growth (COLO 205 colon): 117%

COC1C/C(=N\O)C2OC(c3ccccc3)OCC2O1 (centres undefined)
growth (NCI-H226 lung): 103%
growth (NCI-H322M lung): 99.9%
growth (HOP-62 NSCLC): 114%
growth (NCI-H460 lung): 112%
growth (HOP-92 NSCLC): 90.7%
growth (NCI-H522 lung): 97.3%
growth (A549/ATCC NSCLC): 88.3%
growth (786-0 renal): 104%
growth (COLO 205 colon): 107%

COc1cnc2c(c1)C(=O)c1c-2n(CCCN2CCNCC2)c(=O)c2cc([N+](=O)[O-])ccc12
growth (NCI-H226 lung): -59.4% (active)
growth (NCI-H322M lung): -72.2% (active)
growth (HOP-62 NSCLC): -67.2% (active)
growth (NCI-H460 lung): -42.3% (active)
growth (HOP-92 NSCLC): 22.8%
growth (NCI-H522 lung): -48.2% (active)
growth (A549/ATCC NSCLC): -87.2% (active)
growth (786-0 renal): -85.8% (active)
growth (COLO 205 colon): 14.4%

CCN(CC)CCCC(C)NCCCNc1cccc2cccnc12 (centres undefined)
growth (NCI-H226 lung): 93.5%
growth (NCI-H322M lung): 79.1%
growth (HOP-62 NSCLC): 82.6%
growth (NCI-H460 lung): 101%
growth (HOP-92 NSCLC): 92.5%
growth (NCI-H522 lung): 103%
growth (A549/ATCC NSCLC): 106%
growth (786-0 renal): 109%
growth (COLO 205 colon): 91.7%

CCC(=O)OCc1cccc(OC)c1
growth (NCI-H226 lung): 97.9%
growth (NCI-H322M lung): 108%
growth (HOP-62 NSCLC): 87.9%
growth (NCI-H460 lung): 95.8%
growth (HOP-92 NSCLC): 76.4%
growth (NCI-H522 lung): 94.5%
growth (A549/ATCC NSCLC): 113%
growth (786-0 renal): 102%
growth (COLO 205 colon): 111%

CCCCCCCCCCCCN1CCCC(C)C1 (centres undefined)
growth (NCI-H226 lung): 85.3%
growth (NCI-H322M lung): 87.2%
growth (HOP-62 NSCLC): 89.1%
growth (NCI-H460 lung): 106%
growth (HOP-92 NSCLC): 73%
growth (NCI-H522 lung): 69.3%
growth (A549/ATCC NSCLC): 91.4%
growth (786-0 renal): 85.9%
growth (COLO 205 colon): 82.2%

Nc1nc2c(c3ncccc13)C(c1ccc(Cl)c(Cl)c1)Cc1ncccc1-2 (centres undefined)
growth (NCI-H226 lung): 70.8%
growth (NCI-H322M lung): 40.9%
growth (HOP-62 NSCLC): 28%
growth (NCI-H460 lung): 12.5%
growth (HOP-92 NSCLC): 59%
growth (NCI-H522 lung): -6.27% (active)
growth (A549/ATCC NSCLC): 22.7%
growth (786-0 renal): 29.9%
growth (COLO 205 colon): 1.52% (active)

C=C(CN1CCN(c2cccc(C(F)(F)F)n2)CC1)c1ccc(C(=O)Nc2ccccc2N)cc1
growth (NCI-H226 lung): 84.2%
growth (NCI-H322M lung): 45.8%
growth (HOP-62 NSCLC): 20.6%
growth (NCI-H460 lung): 7.02% (active)
growth (HOP-92 NSCLC): -12.1% (active)
growth (NCI-H522 lung): -45.3% (active)
growth (A549/ATCC NSCLC): 27.3%
growth (786-0 renal): 7.8% (active)
growth (COLO 205 colon): 1.41% (active)

CC1=C(NCCN2CCCC2)C(=O)c2c(OCc3ccc(F)c(Cl)c3)cccc2C1=O
growth (NCI-H226 lung): 90.4%
growth (NCI-H322M lung): 64.3%
growth (HOP-62 NSCLC): 68.8%
growth (NCI-H460 lung): 57.7%
growth (HOP-92 NSCLC): 57.1%
growth (NCI-H522 lung): 76%
growth (A549/ATCC NSCLC): 78.3%
growth (786-0 renal): 63.6%
growth (COLO 205 colon): 69.5%

O=C1c2cc3c(cc2-c2c1c1cc(Cl)c(Cl)cc1c(=O)n2CCCn1ccnc1)OCO3
growth (NCI-H226 lung): -3.81% (active)
growth (NCI-H322M lung): 22.9%
growth (HOP-62 NSCLC): -19.5% (active)
growth (NCI-H460 lung): 6.51% (active)
growth (HOP-92 NSCLC): 29.5%
growth (NCI-H522 lung): 1.51% (active)
growth (A549/ATCC NSCLC): 3.18% (active)
growth (786-0 renal): -3.17% (active)
growth (COLO 205 colon): 6.24% (active)

CN(C)C(=O)c1cc2cnc(Nc3ccc(-c4csc5c(=O)cc(N6CCNCC6)oc45)cc3)nc2n1C1CCCC1
growth (NCI-H226 lung): 16.1%
growth (NCI-H322M lung): 23%
growth (HOP-62 NSCLC): 21.4%
growth (NCI-H460 lung): 7.5% (active)
growth (HOP-92 NSCLC): 31.3%
growth (NCI-H522 lung): 46.5%
growth (A549/ATCC NSCLC): 2.05% (active)
growth (786-0 renal): 7.89% (active)
growth (COLO 205 colon): 11%

O=C1/C(=C/c2ccc(Cl)c(Cl)c2)CN(C(=O)CCN2CCC(=NO)CC2)C/C1=C\c1ccc(Cl)c(Cl)c1
growth (NCI-H226 lung): -40.6% (active)
growth (NCI-H322M lung): -78.7% (active)
growth (HOP-62 NSCLC): -88.2% (active)
growth (NCI-H460 lung): -66% (active)
growth (HOP-92 NSCLC): -53.2% (active)
growth (NCI-H522 lung): -90.4% (active)
growth (A549/ATCC NSCLC): -34.6% (active)
growth (786-0 renal): -79.6% (active)
growth (COLO 205 colon): -84.6% (active)

COc1cc(-c2cc(-c3nc4ccc(Cl)cc4[nH]3)[nH]n2)cc(OC)c1OC
growth (NCI-H226 lung): 18.1%
growth (NCI-H322M lung): 51.4%
growth (HOP-62 NSCLC): 40.1%
growth (NCI-H460 lung): 60.4%
growth (HOP-92 NSCLC): 67.2%
growth (NCI-H522 lung): 45.3%
growth (A549/ATCC NSCLC): 50%
growth (786-0 renal): 65.1%
growth (COLO 205 colon): 60.5%
